From PubChem BioAssay
E coli RNAP – Escherichia coli RNA polymerase inhibition; P0A8V2; E. coli RNA polymerase, fluorescence transcription assay; inhibition, %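 (tested at 10 µM)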; 62,000 compounds, 0.2% hits; AID 559; in the data active means inhibition above about 20%;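 further: 0% = enzyme without compound and 100% = no enzyme blank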
FXIIa inh mix – inhibitors of human coagulation factor XIIa, pooled mixtures. purified FXIIa, fluorogenic substrate. inhibition, % at 5 µM. 62,000 compounds, 0.2% hits. AID 684;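 further: 0% = enzyme without compound and 100% = no enzyme blank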
Target sequence (P00748 20-372 limits assumed): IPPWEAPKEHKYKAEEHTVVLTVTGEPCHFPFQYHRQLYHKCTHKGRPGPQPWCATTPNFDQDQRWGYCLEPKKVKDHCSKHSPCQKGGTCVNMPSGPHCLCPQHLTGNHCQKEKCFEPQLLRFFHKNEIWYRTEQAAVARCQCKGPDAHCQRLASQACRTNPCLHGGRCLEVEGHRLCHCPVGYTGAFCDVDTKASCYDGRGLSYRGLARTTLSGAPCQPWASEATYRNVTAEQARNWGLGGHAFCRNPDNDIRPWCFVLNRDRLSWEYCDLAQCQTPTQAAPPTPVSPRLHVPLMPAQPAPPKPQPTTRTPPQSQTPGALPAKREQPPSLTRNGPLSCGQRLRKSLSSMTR
Target sequence (P00748 373-615 limits assumed): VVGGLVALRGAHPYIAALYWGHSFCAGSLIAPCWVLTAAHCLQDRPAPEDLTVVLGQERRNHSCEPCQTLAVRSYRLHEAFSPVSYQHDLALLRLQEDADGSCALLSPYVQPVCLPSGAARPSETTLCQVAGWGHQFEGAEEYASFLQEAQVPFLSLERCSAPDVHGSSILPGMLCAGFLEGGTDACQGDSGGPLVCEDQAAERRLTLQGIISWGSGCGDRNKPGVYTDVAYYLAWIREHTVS
MMP-13 inhibitor – blocks human MMP13 activity. 65,000 compounds, 0.07% hits. MMP-13 fTHP FRET cleavage, Mca fluorescence. inhibition, % at 4 µM;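 active means inhibition above the mean of compound-free control plate wells plus 3 SD, cut at about 14% in these data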;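 further: 0% = DMSO wells and 100% = wells with reference MMP-13 inhibitor after basal subtraction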
MT1-MMP txn act – activates MT1-MMP transcription. HT1080 MT1-MMP promoter luciferase reporter, luminescence, overnight; active compounds read high. activation factor at 10 µM. 86,000 compounds, 0.16% hits. AID 750;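 active means activation factor of at least 2 for MT1-MMP transcription at 10 µM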
WNV protease inh – WNV NS2B-NS3 proteinase inhibition; WNV NS2B-NS3 protease, fluorogenic substrate Ex360/Em465; active compounds read low; z-score (test concentration not listed); 65,000 compounds, 0.18% hits; in the data active means z-score below about -3
FXIa inh mix – factor XIa (human) inhibition, mixture screen; P03951; purified FXIa, fluorogenic substrate, pooled mixtures; inhibition, % at 5 µM; 62,000 compounds, 0.19% hits;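 further: each value is inhibition by a whole ten-compound pool holding the compound; 0% = enzyme with no mixture and 100% = wells lacking enzyme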
Starred values were filed as active, the others as inactive; i = inactive; · = no result given. Most compounds without a hit are left out; they make up all but 0.69% or so of the library. Unless noted, no stated cut-off is given here; in the data, active means inhibition above about 20% (passing the limit was not always enough); inactive means the rest.

SMILES	E coli RNAP	FXIIa inh mix	MMP-13 inhibitor	MT1-MMP txn act	WNV protease inh	FXIa inh mix
CCC(C)[C@@H](NC(=O)OC(C)(C)C)c1nnc(S(=O)(=O)Cc2cccc(C)c2)o1 (stereo partly specified)	7.0	11.6	3.2	1	-0.48	20.8*
Cc1ccc(Cn2c3ccccc3c3cn[nH]c(=O)c32)cc1	73.7*	-0.3	4.7	1.1	1.44	6.9
CCCCCCN(C(=O)CCCCCN1C(=O)NC(c2cccc([N+](=O)[O-])c2)C(C(=O)OCc2ccccc2)=C1C)C(C(=O)NCCCC)c1ccc(OCC(=O)OC)c(C(=O)OC)c1 (stereo unspecified)	·	·	·	1.1	·	·
Cn1c(-c2ccc(C=O)s2)nc2c3ccccc3c3ccccc3c21	·	·	·	1.2	·	·
COC(=O)c1cc(Br)c(=O)n(-c2ccccn2)c1	·	-1.8	-3.1	1	1.33	-3.7
O=C(Cn1nnc(-c2ccccc2NC(=O)C2CC2)n1)NC1CCCCC1	7.6	7.2	1.5	1.1	-0.06	6.2
CC(NC(=O)c1ccccc1NC(=O)c1ccco1)c1ccccc1 (stereo unspecified)	5.3	6.8	0.5	1.2	0.95	23.6*
COC(=O)c1ccc(CSc2nnc(NCc3ccccc3)s2)o1	7.9	-19.1	2.2	1.3	-0.42	4.2
CN1CCN(c2nc3c(c(=O)[nH]c(=O)n3C)n2CCCSc2ncccn2)CC1	5.0	-1.5	-1.3	1.1	-0.28	-2.7
CCc1cccc2c(C#N)cn(CC(=O)NCc3ccco3)c12	-3.2	4.9	-0.5	1	-3.87*	-3.4
CC(=O)c1c(C)nc2ccccn12	7.1	3.5	2.5	1	-1.14	-0.4
COCCN1Cc2cccc(C(=O)Nc3ccc4c(c3)OCCO4)c2C1=O	3.5	-17.7	16.6*	1.3	0.39	11.0
CC(=O)c1cc2cc(O)ccc2o1	-138.9	-9.7	i	1	8.25	-12.3
COc1ccc(CSc2nc(C)cc(=O)[nH]2)cc1	9.4	4.2	24.9*	1.2	-1.62	5.4
CCN(CC)S(=O)(=O)c1ccc(N(C)Cc2cccnc2)nc1	·	·	·	1	·	·
Cc1cc(C)n(Cc2ccccc2Cl)n1	8.4	1.2	4.8	1.2	0.24	-2.0
CCC1=C2CC[C@H]3C(=O)NC(=O)[C@H]3[C@H]2[C@@]2(C)C(=NCC(=O)OC)OC(=O)N2C1=O	·	·	·	1.2	·	·
COc1ccc(-c2cc(-c3ccccc3O)[nH]n2)cc1	·	·	·	2.5*	·	·
CC(C)(C)OC(=O)N[C@@H](Cc1ccccc1)c1nnc(S(=O)(=O)Cc2ccccc2)o1	·	-3.3	2.3	·	-0.88	8.2
COc1ccc(C2c3c(oc4c(C)cc(C)cc4c3=O)C(=O)N2Cc2cccnc2)cc1OC (stereo unspecified)	7.4	3.6	-7.8	0.9	0.88	2.6
CCc1ccc(C2(O)CC(C(F)(F)F)=NN2C(=O)Cc2ccc([N+](=O)[O-])cc2)cc1 (stereo unspecified)	·	·	·	2*	·	·
COC(=O)c1cc(Br)c(=O)n(-c2ccc(C(C)=O)cc2)c1	·	21.3*	-3.8	1.1	0.27	1.5
C[C@@H](C(=O)NCc1nc2ccccc2[nH]1)[C@@H]1C[C@@]1(C)[C@@H](NC(=O)OCc1ccccc1)c1ccccc1	·	·	·	1.2	·	·
CCOC(=O)C1=C(CCc2ccccc2)NC(=O)NC1c1ccc(Cl)cc1 (stereo unspecified)	·	·	·	1.1	·	·
COC(=O)Cc1cc(=O)n(-c2nc3ccccc3[nH]2)[nH]1	5.8	9.3	57.4*	1	2.97	5.1
SMILES	E coli RNAP	FXIIa inh mix	MMP-13 inhibitor	MT1-MMP txn act	WNV protease inh	FXIa inh mix
Brc1cccc(-c2cnc3n2CCCCC3)c1	7.7	15.1	-1.6	1.1	-4.2*	6.4
Cc1c(Br)c([N+](=O)[O-])nn1CC(=O)NCc1cccnc1	·	·	·	1.1	·	·
CCOC(=O)NC1(Nc2ccc(Cl)cn2)Oc2ccccc2O1	25.3*	3.1	-3.6	1.1	0.48	4.7
CCC(=O)N1CCc2cc(Br)cc(S(=O)(=O)CC(=O)OC)c21	0.2	-15.1	3.2	1	-4.83*	-10.0
Cc1ccc2[nH]c(=O)c(CN(Cc3cccnc3)C(=O)c3ccncc3)cc2c1	3.5	5.0	-3.0	1.1	-0.88	6.8
c1coc(C2Nc3cccc4cccc(c34)N2)c1	20.9*	4.9	4.5	1.1	0.01	14.9
CCOC(=O)CNC(=O)C(Cc1ccccc1)NS(=O)(=O)c1cccs1 (stereo unspecified)	3.5	3.8	-2.8	1.1	-3.4*	7.4
COC(=O)c1ccc(C(=O)Nc2ccc(N)cc2N)cc1	8.7	4.7	9.3	1	-0.6	23.0*
O=C1Cc2ccccc2N1c1c(Cl)cccc1Cl	·	·	·	2.2*	·	·
CC1=C(C(=O)OCc2ccccc2)C(c2ccccc2OC(=O)c2cccs2)NC(=O)N1CCCC(=O)O (stereo unspecified)	·	·	·	1.2	·	·
CC(C)C(=O)c1cn(CC(=O)NCc2ccco2)c2ccccc12	·	·	·	1.3	·	·
CC(=O)c1cccc2c(O)c(C3=Nc4ccccc4C3=O)[nH]c12	·	·	·	2.3*	·	·
OC1c2ccccc2-c2nc3ccccc3cc21 (stereo unspecified)	·	·	·	1	·	·
Cc1ccccc1CNC(=O)c1ccccc1	·	·	·	1.2	·	·
CCc1cc(C(=O)OC)c(N2C(=O)C3C4C=CC(C4)C3C2=O)s1 (stereo unspecified)	8.1	51.6*	2.6	1.3	-2.75	6.9
Cc1ccc(/C=N/Nc2nc(Cl)c(Cl)cc2Cl)s1	·	·	·	2*	·	·
Cc1c(NS(=O)(=O)c2ccccc2)cc(Cl)c(O)c1C	26.3*	14.2	·	1	1.35	4.4
COC(=O)c1c(NC(=O)CCCC(=O)O)sc2c1CCC2	·	·	·	2.1*	·	·
CCN1CCN(c2nc3c(c(=O)[nH]c(=O)n3C)n2CCCSc2ncccn2)CC1	9.5	5.7	6.8	1.2	-3.75*	-0.8
CCOC(=O)C1=C(C)N(CCCC(=O)O)C(=O)NC1c1ccccc1OS(=O)(=O)c1ccc2ccccc2c1 (stereo unspecified)	·	·	·	1.2	·	·
CC1=C(C(=O)OCC(Br)(Br)Br)C(c2cccc3ccccc23)NC(=O)N1CCCC(=O)O (stereo unspecified)	·	·	·	1.1	·	·
CCOC(=O)c1c(C)[nH]c(C(=O)COC(=O)C2CC2C)c1C (stereo unspecified)	7.8	6.1	-10.7	1.1	-0.64	27.3*
CC(C)NCc1c(O)c(Br)cc2oc3c(c12)CCCC3	-2.0	5.6	0.0	1	-3.96*	9.0
CCOC(=O)c1c(NC(=O)c2cccs2)sc2c1CC(C)(C)OC2	2.9	-20.4	-1.4	1	-0.19	21.3*
OCCNC1=NCCN1	8.8	4.8	-3.8	1.2	-3.18*	3.8
COC(=O)c1ccc(C(NC(=O)OCc2ccccc2)/C(=C/[C@@H](C)C(=O)Nc2ccccc2)C(F)(F)F)cc1 (stereo partly specified)	·	·	·	1.1	·	·
COC(=O)[C@@H]1C[C@@H]2CC[C@@H](O)C[C@@H]2N1Cc1ccc(N2CCOCC2)cc1	·	·	·	1	·	·
O=S(=O)(c1ccccc1)c1ccccc1/C=N\O	·	24.6*	-0.8	1.1	0.77	-3.7
Cc1ccc(NC(=O)Cc2nn(C)c(=O)c3ccccc23)cc1F	8.5	20.4*	-2.6	·	0.11	13.7
COc1cc(NC(=O)c2cc3ccccc3o2)c(OC)cc1Br	-5.5	2.1	-7.3	1.1	1.83	6.6
